Records with an inconclusive call do not appear. Where a call stands in place of a potency, no number is given. Activity calls are given as the source filed them. The call rests on the fitted dose curve; in most records, active means well fitted curve in the direction sought with a large enough effect; inconclusive means small, poorly fitted or top-dose-only effect, or another doubt; inactive means no such curve, though single readings can be large; an effect the other way counts as inactive or inconclusive.
Assays:
[1] = target: Aldehyde dehydrogenase, mitochondrial (Homo sapiens) (UniProt P05091); experiment: qHTS for Inhibitors of the Aldehyde Dehydrogenase Family (ALDH2) Primary screen (AID 2061308); settings: ALDH2 enzyme inhibition qHTS, 1536-well; series mostly up to 56 µM; further: nearly all actives have a fitted effect of over 55% in size
[2] = target: Retinaldehyde dehydrogenase 3 (Homo sapiens) (UniProt P47895); experiment: qHTS for Inhibitors of the Aldehyde Dehydrogenase Family (ALDH1A3) Primary screen (AID 2061315); settings: ALDH inhibition qHTS; series mostly up to 56 µM

| Structure (SMILES) | Potency [1] | Potency [2] |
| --- | --- | --- |
| NC(=O)C1CCN(c2nc(-c3ccc4c(c3)CCO4)cs2)CC1 | inactive | inactive |
| O=C(O)c1ccc2c(c1)C(=O)N([C@H](Cc1c3ccccc3cc3ccccc13)C(=O)O)C2=O | inactive | inactive |
| CC1=C(C(=O)Nc2ccccc2)C(c2ccccc2Cl)N=C(Nc2nc3ccccc3o2)N1 (stereo not given) | inactive | inactive |
| CC(=O)Nc1ccccc1OC1=N[S+](=O)([O-])c2ccccc21 | inactive | inactive |
| Cc1cc(NS(=O)(=O)c2cc3c(cc2F)NC(=O)CC3)ccc1Cl | inactive | inactive |
| COc1cccc(CNc2ccc([S+](=O)([O-])Nc3ccccc3)cc2)c1Cl | inactive | inactive |
| CC1(C)CC(=O)C2=C(C1)NC(=S)NC2c1cccc(O)c1 (stereo not given) | inactive | inactive |
| Cc1cc(NC(=O)Nc2nnc(C3CCCCC3)s2)ccc1F | inactive | inactive |
| Cc1cccc(-c2[nH]c(Cc3cccc(C(N)=O)c3)nc2-c2ccc3nccnc3c2)n1 | inactive | inactive |
| O=C(NCCCc1ccccc1)C1CCN(c2nc(-c3ccc(Br)cc3)cs2)CC1 | inactive | inactive |
| O=S(=O)(Nc1nccs1)c1ccc(NCc2ccc(Cl)cc2O)cc1 | inactive | inactive |
| Cc1ccccc1-c1nnc(NC(=O)Nc2ccc3ccccc3c2)s1 | inactive | inactive |
| COC(=O)c1ccccc1C(=O)Nc1nc(-c2ccccc2)cs1 | inactive | inactive |
| NC(=O)C1CCN(c2nc(-c3cccc(Cl)c3)cs2)CC1 | inactive | inactive |
| Cc1cnc(-c2ccccc2C(C)C)nc1NCc1ccc(C#N)cc1 | inactive | inactive |
| CC(=O)Nc1sc2c(c1-c1cccnc1)CCNC2 | inactive | inactive |
| C=Cc1cc(F)c(S(=O)(=O)N2CCN(S(=O)(=O)c3ccc4c(c3)OCCO4)CC2)cc1F | inactive | inactive |
| COc1cc(OC)cc(C2=Nn3c(nnc3-c3cccc(OC)c3)SC2)c1 | inactive | inactive |
| N#CN/C(=N\c1nnc(-c2ccncc2)s1)Nc1ccc(F)c(C(F)(F)F)c1 | inactive | inactive |
| Cc1cc(-c2nnc3n2CCCCCC3)c(C)n1-c1ccccc1 | inactive | inactive |
| O=C(CNC(=O)c1ccc2cc[nH]c2c1)OC(C(=O)Nc1cc(C(F)(F)F)ccc1Cl)c1ccccc1 (stereo not given) | inactive | inactive |
| COc1ccc(C)cc1NC(=O)C(OC(=O)CNC(=O)c1ccccc1)c1ccccc1 (stereo not given) | inactive | inactive |
| O=C1c2ccccc2C(=O)N1c1nccs1 | inactive | inactive |
| COc1ccc(OC2=NS(=O)(=O)c3ccccc32)cc1 | inactive | inactive |
| O=C(CSc1nnc(-c2cccc(S(=O)(=O)N3CCCC3)c2)n1-c1ccccc1)Nc1ccc(Cl)cc1 | inactive | inactive |
| O=C(O)c1ccc2c(c1)C(=O)N([C@H](Cc1ccc(O)c(O)c1)C(=O)O)C2=O | inactive | inactive |
| CC(C)(C)OC(=O)n1c2ccsc2c2cnn(Cc3ccccc3F)c(=O)c21 | inactive | inactive |

| Structure (SMILES) | Potency [1] | Potency [2] |
| --- | --- | --- |
| c1cncc(-c2ccc(CNc3nc(N4CCCC4)nc4ccccc34)cc2)c1 | inactive | inactive |
| Cc1cc(C)nc(NC(=S)N2CCN(c3ccc(Cl)cc3[N+](=O)[O-])CC2)c1 | inactive | inactive |
| N#Cc1nc(NC2CCCC2)c2ncn(-c3cc(F)cc(F)c3)c2n1 | inactive | inactive |
| C=C1C(=O)OC2C1CCC1(C)C(O)CCC(=C)C21 (stereo not given) | inactive | inactive |
| Nc1ccc2c(=O)n3nc(Nc4ccc5c(c4)CCC5)sc3nc2c1 | inactive | inactive |
| O=S(=O)(c1ccc2c(c1)OCCO2)N1CCN(S(=O)(=O)c2ccc3nc(Cl)c(Cl)nc3c2)CC1 | inactive | inactive |
| N#CN1CCC(NS(=O)(=O)c2cccc(F)c2)C1 (stereo not given) | inactive | inactive |
| Cc1ccc(NS(=O)(=O)c2cc3c(cc2N(C)CCN(C)C)NC(=O)CC3)cc1C | inactive | inactive |
| O=C(OCC#CCSc1nnc(-c2cccc3ccccc23)o1)c1ccc2ccccc2c1 | inactive | inactive |
| Cc1cc(N[S+](=O)([O-])c2ccc(NC(=O)Cc3ccc(F)c(F)c3)cc2)no1 | inactive | inactive |
| c1ccc(COc2cccc(-c3nc4ccccc4s3)c2)cc1 | inactive | inactive |
| CN(C)S(=O)(=O)c1ccc(-c2nc(NCc3ccc(-c4ccnc(C(F)(F)F)c4)cc3)c3ccccc3n2)cc1 | inactive | inactive |
| CN(Cc1ccco1)c1ncnc2ccc(-c3ccccc3Cl)cc12 | inactive | inactive |
| Cc1cc2c(s1)c1cnn(Cc3c(C)cc(F)cc3C)c(=O)c1n2C | inactive | inactive |
| CN(C)CC(=O)NC1CCCc2c1cnn2-c1ccc(F)cc1F (stereo not given) | inactive | inactive |
| CC(=O)O[C@@H]1C(=O)O[C@@H]2[C@H]1OC(=O)[C@@H]2OC(C)=O | inactive | inactive |
| CCN(CC)CCCn1c(-c2ccccc2)nc2c(N(CCOC)CCOC)nc(C)nc21 | inactive | inactive |
| CCN(Cc1ccccc1)c1ccc(Br)cn1 | inactive | inactive |
| NC(=O)C1CCN(c2ncc(-c3cccc(F)c3)s2)CC1 | inactive | inactive |
| Cc1cc2c(s1)c1cnn(Cc3c(Cl)cccc3Br)c(=O)c1n2C | inactive | inactive |
| CCCn1c(-c2ccc(F)cc2)nc2c(NCCN(C(C)C)C(C)C)nc(C)nc21 | inactive | inactive |
| Cc1c(P(=S)(c2ccccc2)c2ccccc2)c2ccccc2n1Cc1ccccc1 | inactive | inactive |
| COc1cccc(C2c3c(ncn(-c4ccc(C)cc4)c3=N)Oc3ccc4ccccc4c32)c1 (stereo not given) | inactive | inactive |
| Cc1ccc(S(=O)(=O)Nc2ccncc2C(=O)Nc2nc(-c3ccccc3)cs2)cc1 | inactive | inactive |
| COc1cc(-c2ccc3ncnc(NCc4ccc(C)o4)c3c2)cc(OC)c1OC | inactive | inactive |
| CS(=O)(=O)c1ccc(C(=O)OC(C(=O)NC2C3CC4CC(C3)CC2C4)c2ccccc2)cc1[N+](=O)[O-] (stereo not given) | inactive | inactive |
| Cc1cn([C@H]2C[C@H](N[S+](=O)([O-])c3ccc4c(c3)OCCO4)[C@@H](CO)O2)c(=O)[nH]c1=O | inactive | inactive |

| Structure (SMILES) | Potency [1] | Potency [2] |
| --- | --- | --- |
| CCC(=O)NC(c1ccc(C)cc1)c1cc([N+](=O)[O-])c2cccnc2c1O (stereo not given) | inactive | inactive |
| N#Cc1c(-c2ccc(OCCOCCOCCNC(=O)CCCC[C@@H]3SC[C@@H]4NC(=O)N[C@@H]43)cc2)no[n+]1[O-] | inactive | inactive |
| Cc1ccc(OCCn2c(CCN[S+](=O)([O-])C3CCCCC3)nc3ccccc32)cc1 | inactive | inactive |
| O=C(Cc1nnc(-c2cc3ccccc3[nH]2)s1)Nc1cc(C(F)(F)F)ccc1Cl | inactive | inactive |
| CCCn1c(C)nc2c(NCCN(C)C)nc(C)nc21 | inactive | inactive |
| CCOc1ccccc1-c1nnc2n1N=C(c1ccccc1OC)CS2 | inactive | inactive |
| CCCn1c(C)nc2c(NC3CCN(Cc4ccccc4)CC3)nc(C)nc21 | inactive | inactive |
| COc1ccc(O[C@@H]2O[C@H](CO)[C@H](O)[C@H](O)[C@H]2O)cc1 | inactive | inactive |
| CCOC(=O)C1CCN(C(=O)C(C)(C)NC(=O)Nc2ccc(Oc3ccccc3)cc2)CC1 | inactive | inactive |
| COc1cccc(C2c3c(ncn(-c4cccc(OC)c4)c3=N)Oc3ccc4ccccc4c32)c1 (stereo not given) | inactive | inactive |
| S=C(Nc1ccc(Cl)c(Cl)c1)Nc1nnc(-c2ccncc2)s1 | inactive | inactive |
| Oc1cc(-c2ccncc2)cc2cccnc12 | inactive | inactive |
| Cc1sc(C)c2c1C(=O)NS2(=O)=O | inactive | inactive |
| CCN1CCC[C@@H]1CNC(=O)c1ccc2c(c1)NC(=O)/C(=C/c1ccccc1F)S2 | inactive | inactive |
| COc1cnc(-c2ccc(Cn3c(CC(C)(C)C(=O)O)c(SC(C)(C)C)c4cc(OC[C@@H]5Cc6ccccc6N5C(C)=O)ccc43)cc2)nc1 | inactive | inactive |
| Cn1ccc2cc(-c3ccc4ncnc(NCc5cccs5)c4c3)ccc21 | inactive | inactive |
| CC(=O)NCc1cc(Cl)c2cccnc2c1O | inactive | inactive |
| O=C1CCc2cc(S(=O)(=O)Nc3ccccc3Cl)ccc2N1 | inactive | inactive |
| CC(=O)c1ccccc1-c1csc2ncnc(Sc3nnnn3C)c12 | inactive | inactive |
| C/C=C/C=C/C=C/C(=O)O[C@@H]1C=C2COC(=O)[C@]2(O)[C@@]2(C)CCCC(C)(C)[C@H]12 | inactive | inactive |
| COc1ccc(C(=O)O[C@H]2C=COC=C3C=C4C(=O)N(C)C(=S)C(=O)N4[C@@H]32)cc1Oc1cc(C=O)ccc1O | inactive | inactive |
| O=C1CCCC2=C1C(c1[nH]ncc1Cl)NC(=NCc1cccnc1)N2 (stereo not given) | inactive | inactive |
| CNc1oc(-c2cccc3ccccc23)nc1C(=O)OC | inactive | inactive |
| Cc1ccc(C(=O)Nc2ccccc2C(=O)Nc2nc(-c3ccccc3)cs2)cc1 | inactive | inactive |
| Cc1ccc(S(=O)(=O)Nc2cnccc2C(=O)Nc2ccncc2)cc1 | inactive | inactive |
| CC(C)N1CCc2c(sc(NC(=O)C3CCCC3)c2-c2nc3ccccc3s2)C1 | inactive | inactive |

Reference: PubChem BioAssay (NCATS)
